Our source for the outcome and AC50 values is PubChem BioAssay (EPA / NIEHS).

Common to all, as to conditions: mRNA level, 48 h; actives raise or lower the signal
Read-out in experiment [1]: Cyclin D1 (CCND1), CCND1 (gene 595)
The experiment can be described thus: LTEA_HepaRG_CCND1: Life Technologies and Expression Analysis (LTEA) Assay for Cyclin D1 (CCND1) using HepaRG (AID 2283451). In short, it runs like this:
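Differentiated human HepaRG cells in serum-free induction medium were exposed 48 h to eight half-log concentrations up to 100 uM in 0.5% DMSO; mRNA quantified by TaqMan qRT-PCR, normalized to ACTB, GAPDH, POLR2A, fitted bidirectionally versus DMSO.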

Read-out in experiment [2]: catalase (CAT), CAT (gene 847)
In words: LTEA_HepaRG_CAT: Life Technologies and Expression Analysis (LTEA) Assay for catalase (CAT) using HepaRG (AID 2283452). In short, it runs like this:
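HepaRG cells in serum-free induction medium, 0.5% DMSO vehicle, exposed 48 h in duplicate over 8 half-log concentrations from 100 uM. CAT mRNA measured by qRT-PCR, normalized to ACTB, GAPDH, POLR2A; bidirectional fit versus DMSO.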

Read-out in experiment [3]: flavin-containing dimethylaniline monooxygenases 3 (FMO3), FMO3 (gene 2328)
The experiment can be described thus: LTEA_HepaRG_FMO3: Life Technologies and Expression Analysis (LTEA) Assay for flavin-containing dimethylaniline monooxygenases 3 (FMO3) using HepaRG (AID 2283453). The essentials:
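Differentiated HepaRG cells in serum-free induction medium, exposed 48 h in duplicate to 8 half-log concentrations up to 100 uM in 0.5% DMSO. FMO3 mRNA by qRT-PCR, normalized to ACTB, GAPDH, POLR2A; bidirectional fit vs DMSO.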

Read-out in experiment [4]: Cytochrome P450 (CYP1A1), CYP1A1 (gene 1543)
The experiment can be described thus: LTEA_HepaRG_CYP1A1: Life Technologies and Expression Analysis (LTEA) Assay for Cytochrome P450 (CYP1A1) using HepaRG (AID 2283454). In short, it runs like this: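 Differentiated HepaRG cells in serum-free induction medium were exposed in duplicate for 48 h to eight half-log concentrations up to 100 uM in 0.5% DMSO. CYP1A1 mRNA was quantified by TaqMan qRT-PCR, normalized to ACTB, GAPDH and POLR2A.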

Read-out in experiment [5]: CFLAR gene, CFLAR (gene 8837)
In words: LTEA_HepaRG_CFLAR: Life Technologies and Expression Analysis (LTEA) Assay for CFLAR gene using HepaRG (AID 2283455). In short, it runs like this:
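Differentiated HepaRG cells in serum-free induction medium were exposed 48 h in duplicate to eight half-log concentrations up to 100 uM in 0.5% DMSO; mRNA measured by TaqMan qRT-PCR, normalized to ACTB, GAPDH, POLR2A; bidirectional fitting versus DMSO.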

Read-out in experiment [6]: Forkhead box O1 (FOXO1), FOXO1 (gene 2308)
The experiment can be described thus: LTEA_HepaRG_FOXO1: Life Technologies and Expression Analysis (LTEA) Assay for Forkhead box O1 (FOXO1) using HepaRG (AID 2283456). The essentials:
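Differentiated HepaRG cells, in serum-free induction medium with 0.5% DMSO, exposed 48 h in duplicate to 8-point half-log series from 100 uM. FOXO1 mRNA measured by TaqMan qRT-PCR, normalized to ACTB, GAPDH, POLR2A; bidirectional fit versus DMSO.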

Read-out in experiment [7]: growth arrest and DNA damage 45 (GADD45A), GADD45A (gene 1647)
The experiment can be described thus: LTEA_HepaRG_GADD45A: Life Technologies and Expression Analysis (LTEA) Assay for growth arrest and DNA damage 45 (GADD45A) using HepaRG (AID 2283458). The essentials: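 Cells plated and cultured 48 h, switched to serum-free induction medium, then dosed for 48 h (100 uM top, half-log dilutions, 0.5% DMSO). RNA was isolated and transcript measured by Fluidigm qRT-PCR.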

Read-out in experiment [8]: Forkhead box O3 (FOXO3), FOXO3 (gene 2309)
The experiment can be described thus: LTEA_HepaRG_FOXO3: Life Technologies and Expression Analysis (LTEA) Assay for Forkhead box O3 (FOXO3) using HepaRG (AID 2283459). The essentials: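 Differentiated human HepaRG cells, 48 h post-plating, exposed in duplicate for 48 h in serum-free induction medium; 8-point half-log series from 100 uM in 0.5% DMSO. FOXO3 mRNA by TaqMan qRT-PCR, normalized to ACTB/GAPDH/POLR2A; bidirectional fit versus DMSO.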

Read-out in experiment [9]: ABC Transporter (ABCB1), ABCB1 (gene 5243)
The experiment can be described thus: LTEA_HepaRG_ABCB1: Life Technologies and Expression Analysis (LTEA) Assay for ABC Transporter (ABCB1) using HepaRG (AID 2283460). In short, it runs like this:
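HepaRG cells exposed in duplicate for 48 h in serum-free induction medium to eight half-log concentrations up to 100 uM in 0.5% DMSO. ABCB1 mRNA quantified by qRT-PCR, normalised to ACTB, GAPDH and POLR2A; fitted bidirectionally versus DMSO.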

Read-out in experiment [10]: ABC Transporter (ABCC3), ABCC3 (gene 8714)
In words: LTEA_HepaRG_ABCC3: Life Technologies and Expression Analysis (LTEA) Assay for ABC Transporter (ABCC3) using HepaRG (AID 2283462). The essentials:
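HepaRG cells in serum-free induction medium were exposed for 48 h in duplicate to 8-point half-log concentrations topping at 100 uM in 0.5% DMSO. ABCC3 mRNA was measured by qRT-PCR normalized to ACTB, GAPDH and POLR2A, with bidirectional fitting versus DMSO.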

Read-out in experiment [11]: ABC Transporter (ABCB11), ABCB11 (gene 8647)
In words: LTEA_HepaRG_ABCB11: Life Technologies and Expression Analysis (LTEA) Assay for ABC Transporter (ABCB11) using HepaRG (AID 2283463). The essentials: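 Differentiated human HepaRG cells in serum-free induction medium, dosed in duplicate for 48 h. Eight-point half-log series from 100 uM in 0.5% DMSO; ABCB11 mRNA by qRT-PCR, normalized to ACTB, GAPDH, POLR2A, fitted bidirectionally versus DMSO.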

Read-out in experiment [12]: ABC Transporter (ABCC2), ABCC2 (gene 1244)
The experiment can be described thus: LTEA_HepaRG_ABCC2: Life Technologies and Expression Analysis (LTEA) Assay for ABC Transporter (ABCC2) using HepaRG (AID 2283464). In short, it runs like this:
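HepaRG cells were plated 48 h, switched to serum-free induction medium, then exposed in duplicate for 48 h to 8 concentrations (top 100 uM, half-log steps, 0.5% DMSO). ABCC2 mRNA was measured by qRT-PCR normalized to ACTB/GAPDH/POLR2A; bidirectional fitting versus DMSO.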

Read-out in experiment [13]: Broad substrate specificity ATP-binding cassette transporter ABCG2 (Homo sapiens) (UniProt Q9UNQ0)
The experiment can be described thus: LTEA_HepaRG_ABCG2: Life Technologies and Expression Analysis (LTEA) Assay for ABC Transporter (ABCG2) using HepaRG (AID 2283465). The essentials: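 Differentiated HepaRG cells were exposed for 48 h in serum-free induction medium to 8 half-log concentrations, top 100 uM, in 0.5% DMSO. ABCG2 mRNA was measured by qRT-PCR, normalized to ACTB, GAPDH and POLR2A, with bidirectional fitting versus DMSO.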

Read-out in experiment [14]: ATP-citrate lyase (ACLY), ACLY (gene 47)
In words: LTEA_HepaRG_ACLY: Life Technologies and Expression Analysis (LTEA) Assay for ATP-citrate lyase (ACLY) using HepaRG (AID 2283466). The essentials: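 Differentiated HepaRG cells exposed 48 h in serum-free induction medium to eight half-log concentrations up to 100 uM in 0.5% DMSO, duplicates. Transcript measured by Fluidigm TaqMan qRT-PCR, normalized to ACTB, GAPDH, POLR2A; bidirectional fit versus DMSO.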

Read-out in experiment [15]: Peroxisomal acyl-coenzyme A oxidase 1 (ACOX1) gene, ACOX1 (gene 51)
In words: LTEA_HepaRG_ACOX1: Life Technologies and Expression Analysis (LTEA) Assay for Peroxisomal acyl-coenzyme A oxidase 1 (ACOX1) gene using HepaRG (AID 2283467). The essentials:
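HepaRG cells, plated 48 h then switched to serum-free induction medium, were exposed in duplicate for 48 h to 8-point half-log concentrations up to 100 uM in 0.5% DMSO. ACOX1 mRNA was measured by qRT-PCR, normalized to ACTB/GAPDH/POLR2A, and fitted bidirectionally versus DMSO.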

Read-out in experiment [16]: Alkaline Phosphatase, Placental (ALPP) gene, ALPP (gene 250)
The experiment can be described thus: LTEA_HepaRG_ALPP: Life Technologies and Expression Analysis (LTEA) Assay for Alkaline Phosphatase, Placental (ALPP) gene using HepaRG (AID 2283468). The essentials:
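Differentiated human HepaRG cells were plated and cultured 48 h, then exposed in duplicate for 48 h in serum-free induction medium to eight half-log concentrations from 100 uM in 0.5% DMSO. ALPP mRNA was measured by TaqMan qRT-PCR, normalized to ACTB, GAPDH, POLR2A.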

Read-out in experiment [17]: Bcl-2 (BAD) gene, BAD (gene 572)
The experiment can be described thus: LTEA_HepaRG_BAD: Life Technologies and Expression Analysis (LTEA) Assay for Bcl-2 (BAD) gene using HepaRG (AID 2283469). In short, it runs like this: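 Differentiated HepaRG cells were exposed in duplicate in 0.5% DMSO for 48 h to eight-point half-log concentrations up to 100 uM. BAD mRNA was measured by Fluidigm TaqMan qRT-PCR, normalized to ACTB, GAPDH and POLR2A, and fitted bidirectionally against DMSO.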

Read-out in experiment [18]: Bcl-2 (BAX) gene, BAX (gene 581)
The experiment can be described thus: LTEA_HepaRG_BAX: Life Technologies and Expression Analysis (LTEA) Assay for Bcl-2 (BAX) gene using HepaRG (AID 2283470). In short, it runs like this:
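HepaRG (human liver), 48 h exposure, duplicate wells. 8-pt curve, half-log from 100 uM, 0.5% DMSO. BAX transcript by TaqMan qRT-PCR; ACTB/GAPDH/POLR2A normalization; gain or loss vs DMSO baseline.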

Read-out in experiment [19]: growth arrest and DNA damage 45 (GADD45B), GADD45B (gene 4616)
In words: LTEA_HepaRG_GADD45B: Life Technologies and Expression Analysis (LTEA) Assay for growth arrest and DNA damage 45 (GADD45B) using HepaRG (AID 2283461). The essentials:
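Differentiated HepaRG cells, plated 48 h then switched to serum-free induction medium, were exposed 48 h in duplicate to eight half-log concentrations from 100 uM in 0.5% DMSO; mRNA quantified by qRT-PCR, normalized to ACTB/GAPDH/POLR2A, bidirectional fit versus DMSO.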

Activity calls are given as the source filed them. The calls were made as follows: active = hit-call score of the fitted dose curve at least 0.9, where 1 is the maximum; inactive = score below 0.9.

Chain of Broad substrate specificity ATP-binding cassette transporter ABCG2 (Homo sapiens) (Q9UNQ0 whole entry, looked up): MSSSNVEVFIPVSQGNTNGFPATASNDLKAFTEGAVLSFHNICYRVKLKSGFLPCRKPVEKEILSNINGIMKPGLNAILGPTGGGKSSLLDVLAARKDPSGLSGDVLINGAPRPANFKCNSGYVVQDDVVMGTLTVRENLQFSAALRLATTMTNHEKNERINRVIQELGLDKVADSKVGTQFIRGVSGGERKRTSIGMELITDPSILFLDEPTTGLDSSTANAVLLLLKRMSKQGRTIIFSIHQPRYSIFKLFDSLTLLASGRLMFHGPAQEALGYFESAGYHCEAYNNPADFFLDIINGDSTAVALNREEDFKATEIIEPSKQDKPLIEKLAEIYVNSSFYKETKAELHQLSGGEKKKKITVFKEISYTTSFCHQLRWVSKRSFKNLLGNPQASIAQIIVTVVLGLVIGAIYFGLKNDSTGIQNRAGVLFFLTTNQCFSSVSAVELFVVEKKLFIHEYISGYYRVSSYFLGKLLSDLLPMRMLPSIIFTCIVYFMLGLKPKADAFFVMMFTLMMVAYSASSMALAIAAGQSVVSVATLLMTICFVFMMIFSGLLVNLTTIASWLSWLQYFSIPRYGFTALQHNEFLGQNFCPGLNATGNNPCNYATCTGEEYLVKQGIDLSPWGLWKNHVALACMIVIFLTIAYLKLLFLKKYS

For `c1ccc(N=Nc2ccccc2)cc1`, the outcome in experiment [1], in [2], in experiment [3], in [5], in experiment [6] and in [7] was inactive. Moreover, the molecule was called inactive in experiment [8], in experiment [9], in experiment [10], in experiment [11], in [12] and in [13]. In addition, the result in experiment [14], in experiment [15], in experiment [16], in experiment [17] and in [18] was inactive. Also, the AC50 (in general, the midpoint of the concentration-response curve, whichever way the signal moves) in experiment [4] was 36.6 µM (active).

In the case of `CC(C)(C)C(O)(CCc1ccc(Cl)cc1)Cn1cncn1` (centres undefined), the result in [1], in experiment [2], in experiment [5], in [6], in experiment [7] and in [8] was inactive. For the same molecule, the outcome in experiment [11], in [12], in experiment [13], in experiment [15], in experiment [17] and in experiment [18] was inactive. The AC50 was 76.7 µM (active) in experiment [3]; 6.47 µM (active) in experiment [4]; 3.45 µM (active) in experiment [9]; 6.24 µM (active) in [14]; 80.3 µM (active) in experiment [16].

For `[Cl-].[Cl-].[Hg+2]`, the molecule was called inactive in [1], in experiment [2], in experiment [3], in experiment [5], in [6] and in [8]. For the same molecule, the molecule was classed as inactive in experiment [9], in experiment [10], in [11], in experiment [12], in experiment [13] and in experiment [14]. Also, the result in [15], in [16], in experiment [17] and in experiment [18] was inactive. Further, the AC50 in experiment [4] is 50 µM (active).

On to `O=C1CCCO1`, for which the molecule was called inactive in [1], in experiment [2], in experiment [3], in experiment [4], in experiment [5] and in [6]. The outcome in experiment [8], in experiment [19], in experiment [11], in [12], in experiment [13] and in [14] was inactive. In addition, the molecule was classed as inactive in experiment [15], in [16], in [17] and in experiment [18]. In addition, the AC50 in experiment [9] was 9.92 µM (active).
